Assay [1] deals with RAW-Dual. Description: NF-kB SEAP reporter activity, fold change vs agonist alone; higher = enhanced NF-kB activity. The gist of the method: (§1)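 RAW-Dual macrophages (50,000 cells/well in DMEM, 384-well plates) received 50 nL of library stock by pin tool, then a PRR agonist 1 h later, and were kept at 37 °C, 5% CO2. After 20 hours, supernatant was read for IRF by QuantiLuc luminescence and for NF-κB by QuantiBlue absorbance at 620 nm. Reporter activity is fold change over agonist-alone wells. Cytotoxic wells had IncuCyte confluency below 70% of agonist controls in both mask sets.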

The test system of assay [2] is RAW-Dual. Description: NF-kB SEAP reporter activity, fold change vs agonist alone; cytotoxicity flag (confluency mask): not cytotoxic; higher = enhanced NF-kB activity. The essentials: as §1
For assay [3], the system named is RAW-Dual. In words: NF-kB SEAP reporter activity, fold change vs agonist alone; cytotoxicity flag (confluency mask): cytotoxic (confluency <70% of control); higher = enhanced NF-kB activity. The essentials: as §1
The mark [4] stands for this setting: library stock concentration (final ~1000-fold dilution): 10 mM, cytotoxicity flag (confluency mask): not cytotoxic, agonist: Imiquimod (TLR7) […].
Setting [5] is: library stock concentration (final ~1000-fold dilution): 10 mM, cytotoxicity flag (confluency mask): not cytotoxic, agonist: MPLA (TLR4) […].
Where [6] appears, read: agonist: ODN 1826 (TLR9) 0.5 ug/mL.
Setting [7] is: agonist: Pam2CSK4 (TLR2/6) 0.1 ug/mL.
[8] abbreviates: agonist: Pam3CSK4 (TLR2/1) 0.1 ug/mL.

Whole data set: some 2,900 compounds, median “NF-kB SEAP reporter activity, fold change vs agonist alone” near 0.99, cut for the highest 2% near 2.6. What follows is part of a selection rich in the highest values, with near analogues and random picks from the rest.

Regarding `O=C(/C=C/c1cccnc1)NCCCCC1CCN(C(=O)c2ccccc2)CC1`, the “NF-kB SEAP reporter activity” value with RAW-Dual [1] (setting [4]) was 1.06; with RAW-Dual [1] (setting [5]), 0.719.
On to `O=C(/C=C/c1cccnc1)c1ccncc1` (library stock concentration (final ~1000-fold dilution): 10 mM), for which the “NF-kB SEAP reporter activity” value with RAW-Dual [2] (agonist: LPS (TLR4) 0.1 ug/mL) was 1.03; with RAW-Dual [2] (setting [6]) it was 0.938; in the assay with RAW-Dual [2] (setting [7]), 1.21; with RAW-Dual [2] (setting [8]), 1.05.
For `Nc1ccc(F)cc1NC(=O)c1ccc(CNC(=O)/C=C/c2cccnc2)cc1`, the “NF-kB SEAP reporter activity” value in the assay on RAW-Dual [1] (setting [4]) was found to be 1.65; in the assay with RAW-Dual [1] (setting [5]) it was 1.89.
As to `O=C(/C=C/c1cccnc1)NCCCCC1CCN(C(=O)c2ccccc2)CC1` (library stock concentration (final ~1000-fold dilution): 10 mM), the “NF-kB SEAP reporter activity” value was 0.56 with RAW-Dual [2] (agonist: LPS (TLR4) 0.1 ug/mL), 1.07 with RAW-Dual [2] (setting [6]), 0.67 with RAW-Dual [2] (setting [7]) and 0.537 in the assay with RAW-Dual [2] (setting [8]).
Turning to `Nc1ccc(F)cc1NC(=O)c1ccc(CNC(=O)/C=C/c2cccnc2)cc1` (library stock concentration (final ~1000-fold dilution): 10 mM), the “NF-kB SEAP reporter activity” value in the assay on RAW-Dual [2] (agonist: LPS (TLR4) 0.1 ug/mL) came out at 3.7; with RAW-Dual [2] (setting [6]) it was 3.18; in the assay with RAW-Dual [2] (setting [7]), 0.749; in the assay on RAW-Dual [2] (setting [8]), 1.53.
`O=C(/C=C/c1cccnc1)c1ccncc1`: the “NF-kB SEAP reporter activity” value was determined as 0.871 in the assay on RAW-Dual [1] (setting [4]) and 0.953 in the assay on RAW-Dual [1] (setting [5]).
As for `COc1ccc(C2OCC3C(c4cc(OC)c(OC)c(OC)c4)OCC23)cc1OC` (centres undefined) (library stock concentration (final ~1000-fold dilution): 10 mM), the “NF-kB SEAP reporter activity” value with RAW-Dual [2] (agonist: LPS (TLR4) 0.1 ug/mL) amounted to 1.2; in the assay with RAW-Dual [2] (setting [6]), 1; with RAW-Dual [2] (setting [7]), 1.01; in the assay on RAW-Dual [2] (setting [8]), 1.71.
`COc1ccc(C2OCC3C(c4cc(OC)c(OC)c(OC)c4)OCC23)cc1OC` (centres undefined): the figures for the “NF-kB SEAP reporter activity” value in the assay on RAW-Dual [1] (setting [4]) and with RAW-Dual [1] (setting [5]) were 0.813 and 1.03, respectively.
Regarding `O=C1c2cccc3c2C(CCC3)CN1C1CN2CCC1CC2` (centres undefined) (library stock concentration (final ~1000-fold dilution): 10 mM), the “NF-kB SEAP reporter activity” value in the assay on RAW-Dual [2] (agonist: LPS (TLR4) 0.1 ug/mL) was 1.5; with RAW-Dual [2] (setting [6]) it was 0.937; with RAW-Dual [2] (setting [7]) it was 0.587; in the assay with RAW-Dual [2] (setting [8]) it was 0.339.
Consider `O=C1c2cccc3c2C(CCC3)CN1C1CN2CCC1CC2` (centres undefined), for which the “NF-kB SEAP reporter activity” value with RAW-Dual [1] (setting [4]) was determined as 0.886; in the assay with RAW-Dual [1] (setting [5]), 1.17.
On the same counts, the results for `COC1(c2sc3c(N4CCOCC4)nc(-c4cnc(N)nc4)nc3c2C)COC1` are 0.913 and 1.05.
As for `COc1ccc(-c2nc(N3CCOCC3)c3sc(CN(C)c4ncc(C(=O)NO)cn4)cc3n2)cn1`, the “NF-kB SEAP reporter activity” value in the assay with RAW-Dual [1] (library stock concentration (final ~1000-fold dilution): 10 mM, cytotoxicity flag (confluency mask): cytotoxic (confluency <70% of control), agonist: Imiquimod (TLR7) […]) was determined as 2.88; in the assay on RAW-Dual [1] (library stock concentration (final ~1000-fold dilution): 10 mM, cytotoxicity flag (confluency mask): cytotoxic (confluency <70% of control), agonist: MPLA (TLR4) […]), 2.66.
In the case of `Cc1c(CN2CCN(C(=O)C(C)O)CC2)sc2c(N3CCOCC3)nc(-c3cnc(N)nc3)nc12` (centres undefined) (library stock concentration (final ~1000-fold dilution): 10 mM), the “NF-kB SEAP reporter activity” value turned out to be 1.32 in the assay on RAW-Dual [2] (agonist: LPS (TLR4) 0.1 ug/mL), 0.763 with RAW-Dual [2] (setting [6]), 0.412 in the assay with RAW-Dual [2] (setting [7]) and 0.661 with RAW-Dual [2] (setting [8]).
On to `COC1(c2sc3c(N4CCOCC4)nc(-c4cnc(N)nc4)nc3c2C)COC1` (library stock concentration (final ~1000-fold dilution): 10 mM), for which the “NF-kB SEAP reporter activity” value was 1.46 in the assay with RAW-Dual [2] (agonist: LPS (TLR4) 0.1 ug/mL), 0.707 in the assay on RAW-Dual [2] (setting [6]), 0.459 with RAW-Dual [2] (setting [7]) and 0.608 in the assay with RAW-Dual [2] (setting [8]).
Regarding `COc1ccc(-c2nc(N3CCOCC3)c3sc(CN(C)c4ncc(C(=O)NO)cn4)cc3n2)cn1` (library stock concentration (final ~1000-fold dilution): 10 mM), the “NF-kB SEAP reporter activity” value amounted to 4.34 with RAW-Dual [3] (agonist: LPS (TLR4) 0.1 ug/mL), 2.1 in the assay with RAW-Dual [3] (setting [6]), 1.3 with RAW-Dual [3] (setting [7]) and 1.6 with RAW-Dual [3] (setting [8]).
Regarding `Cc1c(CN2CCN(C(=O)C(C)O)CC2)sc2c(N3CCOCC3)nc(-c3cnc(N)nc3)nc12` (centres undefined), the results for the “NF-kB SEAP reporter activity” value in the assay with RAW-Dual [1] (setting [4]) and with RAW-Dual [1] (setting [5]) were 1 and 1.08, respectively.
Turning to `CC(C)(CNC(=O)c1cccc(-c2noc(C(F)(F)F)n2)c1)c1coc(-c2ccccc2)n1`, the results for the “NF-kB SEAP reporter activity” value with RAW-Dual [1] (setting [4]) and in the assay on RAW-Dual [1] (setting [5]) were 0.959 and 1.09, respectively.
Take `CC(C)(CNC(=O)c1cccc(-c2noc(C(F)(F)F)n2)c1)c1coc(-c2ccccc2)n1` (library stock concentration (final ~1000-fold dilution): 10 mM): the “NF-kB SEAP reporter activity” value in the assay on RAW-Dual [2] (agonist: LPS (TLR4) 0.1 ug/mL) was 1.03; with RAW-Dual [2] (setting [6]), 1.03; in the assay with RAW-Dual [2] (setting [7]) it was 0.625; with RAW-Dual [2] (setting [8]), 0.745.
For the molecule `Nc1ccn(C2OC(CO)C(O)C2O)c(=O)n1` (centres undefined), the “NF-kB SEAP reporter activity” value with RAW-Dual [1] (library stock concentration (final ~1000-fold dilution): 10 mM water, cytotoxicity flag (confluency mask): not cytotoxic, agonist: Imiquimod (TLR7) […]) came out at 1.46; in the assay with RAW-Dual [1] (library stock concentration (final ~1000-fold dilution): 10 mM water, cytotoxicity flag (confluency mask): not cytotoxic, agonist: MPLA (TLR4) […]) it was 1.33.
On to `Nc1ncn(C2CC(O)C(CO)O2)c(=O)n1` (centres undefined), for which the results for the “NF-kB SEAP reporter activity” value in the assay with RAW-Dual [1] (setting [4]) and in the assay on RAW-Dual [1] (setting [5]) were 1.58 and 1.38, respectively.
`Nc1ccn(C2OC(CO)C(O)C2O)c(=O)n1` (centres undefined) (library stock concentration (final ~1000-fold dilution): 10 mM water): the “NF-kB SEAP reporter activity” value came out at 1.92 in the assay with RAW-Dual [2] (agonist: LPS (TLR4) 0.1 ug/mL), 1.7 in the assay on RAW-Dual [2] (setting [6]), 1.85 with RAW-Dual [2] (setting [7]) and 1.83 in the assay on RAW-Dual [2] (setting [8]).
On the same counts, the results for `Nc1ncn(C2OC(CO)C(O)C2O)c(=O)n1` (centres undefined) (library stock concentration (final ~1000-fold dilution): 10 mM) are 1.06, 1.91, 0.631 and 0.71.
On the same counts, the results for `Nc1ncn(C2CC(O)C(CO)O2)c(=O)n1` (centres undefined) (library stock concentration (final ~1000-fold dilution): 10 mM) are 1.55, 1.41, 1.14 and 1.26.
For the molecule `Nc1ncn(C2OC(CO)C(O)C2O)c(=O)n1` (centres undefined), the “NF-kB SEAP reporter activity” value in the assay on RAW-Dual [1] (setting [4]) stood at 2.59; with RAW-Dual [1] (setting [5]), 2.47.
For the molecule `O=C(O)CC(C(=O)O)N1C(=O)/C(=C2/C(=O)Nc3ccc(Br)cc32)SC1=S` (centres undefined), the “NF-kB SEAP reporter activity” value stood at 1.33 in the assay with RAW-Dual [1] (setting [4]) and 1.72 in the assay on RAW-Dual [1] (setting [5]).
As to `O=C(O)CC(C(=O)O)N1C(=O)/C(=C2/C(=O)Nc3ccc(Br)cc32)SC1=S` (centres undefined) (library stock concentration (final ~1000-fold dilution): 10 mM), the “NF-kB SEAP reporter activity” value is 0.98 in the assay on RAW-Dual [2] (agonist: LPS (TLR4) 0.1 ug/mL), 1.56 with RAW-Dual [2] (setting [6]), 1.02 in the assay with RAW-Dual [2] (setting [7]) and 1.06 in the assay with RAW-Dual [2] (setting [8]).
Consider `COc1ccccc1Oc1c(NS(=O)(=O)c2ccc(C(C)(C)C)cc2)nc(-c2ncccn2)nc1OCCO.O` (library stock concentration (final ~1000-fold dilution): 10 mM), for which the “NF-kB SEAP reporter activity” value in the assay with RAW-Dual [2] (agonist: LPS (TLR4) 0.1 ug/mL) was found to be 1.15; with RAW-Dual [2] (setting [6]), 1.01; with RAW-Dual [2] (setting [7]) it was 1.06; with RAW-Dual [2] (setting [8]), 1.1.
Consider `COc1ccccc1Oc1c(NS(=O)(=O)c2ccc(C(C)(C)C)cc2)nc(-c2ncccn2)nc1OCCO.O`, for which the “NF-kB SEAP reporter activity” value worked out at 1.02 in the assay on RAW-Dual [1] (setting [4]) and 1.1 with RAW-Dual [1] (setting [5]).

For the origin of these results see the supplement of paper PMC10037445.
